Data reported in PubChem BioAssay (NCATS).
Results filed as inconclusive are left out. Active and inactive are the calls of the source. Unless noted, the call rests on the fitted dose curve; in most records, active means well fitted curve in the direction sought with a large enough effect; inconclusive means small, poorly fitted or top-dose-only effect, or another doubt; inactive means no such curve, though single readings can be large; an effect the other way counts as inactive or inconclusive.

Columns and labels:
[1] = target: Cytochrome P450 1A2 (Homo sapiens) (UniProt P05177); assay: p450-cyp1a2 (AID 410; calls by dose curve; further: potency means the concentration at half of the fitted maximal effect)
Cytochrome P450 1A2 (Homo sapiens), sequence (P05177 whole entry, looked up): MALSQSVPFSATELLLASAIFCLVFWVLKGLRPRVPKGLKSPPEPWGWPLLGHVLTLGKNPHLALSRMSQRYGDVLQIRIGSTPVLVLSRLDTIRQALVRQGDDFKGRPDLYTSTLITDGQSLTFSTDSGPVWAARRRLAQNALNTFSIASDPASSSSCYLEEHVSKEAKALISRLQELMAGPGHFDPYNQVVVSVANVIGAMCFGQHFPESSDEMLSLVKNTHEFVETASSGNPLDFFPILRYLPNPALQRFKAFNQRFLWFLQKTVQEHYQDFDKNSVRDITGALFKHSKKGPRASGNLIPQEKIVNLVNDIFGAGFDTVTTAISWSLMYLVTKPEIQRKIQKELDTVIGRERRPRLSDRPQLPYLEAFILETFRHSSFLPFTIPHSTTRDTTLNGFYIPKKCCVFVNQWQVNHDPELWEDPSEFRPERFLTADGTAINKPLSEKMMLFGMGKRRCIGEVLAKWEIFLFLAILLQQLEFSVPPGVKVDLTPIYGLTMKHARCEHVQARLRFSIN
How it was run: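 20nM CYP1A2 with 100uM Luciferin-ME (at Km) in 100mM KPO4; compound preincubated 10 min, NADPH regeneration added, 60 min at room temperature. Luciferin quantified by luminescence after detection reagent; normalized to 57 uM furafylline.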

[2] = NFAT Signaling Pathway (AID 444; active means well fitted curve in either direction with a large enough effect, not every such curve was filed as active;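 further: carbachol stimulus at about its EC50 of 1 µM final; on the % scale 0 is the no-effect control and ±100 the full control effect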); settings: Jurkat NFAT-bla M1, carbachol, beta-lactamase ratio, 5 h; at 7.69 µM (top of the series) unless noted
How it was run: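 Jurkat cells carrying an NFAT-driven β-lactamase reporter and co-transfected muscarinic M1 receptor were treated with compound plus carbachol (1 uM final, an EC50 level) for 5 h at 37 °C. CCF4 loading followed for 1 h at RT; 460/530 nm ratio gave %activity.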

[3] = Stat Signaling Pathway (AID 446; active means well fitted curve in either direction with a large enough effect, not every such curve was filed as active;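 further: ME-180 cervical cancer cells given 40 pM IL-6 alongside compound; SIE-controlled beta-lactamase reporter measured as 460/530 nm FRET emission ratio; on the % scale 0 is the no-effect control and ±100 the full control effect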); settings: ME-180 SIE beta-lactamase reporter, IL-6 stimulated, 5 h; at 7.69 µM (top of the series) unless noted
How it was run: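 ME-180 SIE-bla cells; overnight plating; cpd + IL-6 40 pM, 5 h, 37 C; LiveBLAzer 2.5 h RT; 460/530 nm emission ratio. Normalized to 300 pM IL-6 and 125 nM JAK inhibitor controls.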

[4] = target: Glucocorticoid receptor (Homo sapiens) (UniProt P04150); assay: GR-GFP Redistribution (AID 450;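 active means compounds whose dose series gives a full or clear partial fitted curve of increased nuclear translocation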; further: potency means the concentration at half of the fitted maximal effect); settings: U2OS GR-GFP nuclear translocation, laser cytometry, 2 h
Glucocorticoid receptor (Homo sapiens), sequence (P04150 whole entry, looked up, the tested form may be a part): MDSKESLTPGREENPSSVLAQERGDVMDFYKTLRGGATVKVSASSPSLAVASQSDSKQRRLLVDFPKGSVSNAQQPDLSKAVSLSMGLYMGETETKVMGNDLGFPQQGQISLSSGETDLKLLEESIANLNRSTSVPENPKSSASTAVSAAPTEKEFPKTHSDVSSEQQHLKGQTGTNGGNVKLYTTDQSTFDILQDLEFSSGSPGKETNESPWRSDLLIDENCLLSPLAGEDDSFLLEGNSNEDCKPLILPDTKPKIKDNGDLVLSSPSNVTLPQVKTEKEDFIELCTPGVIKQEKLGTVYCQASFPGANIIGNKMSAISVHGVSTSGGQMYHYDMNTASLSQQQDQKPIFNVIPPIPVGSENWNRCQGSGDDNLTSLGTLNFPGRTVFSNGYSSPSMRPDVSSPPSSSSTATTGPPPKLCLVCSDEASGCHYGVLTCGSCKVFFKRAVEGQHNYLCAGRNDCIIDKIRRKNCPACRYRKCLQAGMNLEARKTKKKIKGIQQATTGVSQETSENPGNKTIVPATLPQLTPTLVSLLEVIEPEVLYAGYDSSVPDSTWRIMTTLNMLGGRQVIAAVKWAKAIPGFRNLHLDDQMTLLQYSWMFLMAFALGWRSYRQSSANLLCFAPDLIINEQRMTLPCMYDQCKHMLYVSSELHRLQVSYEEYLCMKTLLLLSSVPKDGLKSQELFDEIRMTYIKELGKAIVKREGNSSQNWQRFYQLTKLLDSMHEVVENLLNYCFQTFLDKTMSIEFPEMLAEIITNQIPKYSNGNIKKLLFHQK

[5] = target: Glucocorticoid receptor (Homo sapiens) (UniProt P04150); assay: GR-EFC Redistribution (AID 451; calls by dose curve; further: potency means the concentration at half of the fitted maximal effect); settings: CHO-K1 GR-EFC translocation, beta-gal luminescence, 2 h
How it was run: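 CHO-K1 cells stably expressing nuclear-localized β-gal enzyme acceptor and GR fused C-terminally to the enzyme donor fragment; ligand-driven nuclear translocation restores β-gal by complementation. Compounds titrated up to 46 uM final, 2 h at 37 °C; luminescence read.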

[6] = target: Mitogen-activated protein kinase 10 (Mus musculus) (UniProt Q61831); assay: JNK3 AlphaScreen Assay (AID 530; active means well fitted curve in either direction with a large enough effect, not every such curve was filed as active;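 further: kinase came from lysate of stimulated human HepG2 cells; signal reports phosphorylation of biotinylated GST-cJun 1-79 at Ser73 with 10 µM ATP; on the % scale 0 is the no-effect control and ±100 the full control effect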)
How it was run: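 Inhibitors reduce antibody binding to phosphorylated biotin-cJun, lowering AlphaScreen luminescence. Lysates from HepG2 cells pre-activated by IL-1beta plus TNF-alpha supplied JNK3; compounds were titrated.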

[7] = target: 3',5'-cyclic-AMP phosphodiesterase 4B (Homo sapiens) (UniProt Q07343); assay: qHTS Assay for Inhibitors of PDE-IV (AID 607; active means well fitted activation curve with a large enough effect in the main read-out, with a control signal flat, not every such curve was filed as active; further: % of control where 0% means no effect)
How it was run: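 ACTOne HEK293 cells carry a modified cAMP-gated CNG channel and express endogenous PDE4; plated 1000 cells/well, compounds up to 22.9 uM final. Membrane-potential dye fluorescence (ex 535/em 590) was read; parental cells received 10 uM forskolin + 100 uM RO 20-1724.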

[8] = target: Cytochrome P450 3A4 (Homo sapiens) (UniProt P08684); assay: qHTS Assay for Activators of Cytochrome P450 3A4 (AID 885); further: nearly all actives have a fitted effect of over 65% in size
Cytochrome P450 3A4 (Homo sapiens), sequence (P08684 whole entry, looked up): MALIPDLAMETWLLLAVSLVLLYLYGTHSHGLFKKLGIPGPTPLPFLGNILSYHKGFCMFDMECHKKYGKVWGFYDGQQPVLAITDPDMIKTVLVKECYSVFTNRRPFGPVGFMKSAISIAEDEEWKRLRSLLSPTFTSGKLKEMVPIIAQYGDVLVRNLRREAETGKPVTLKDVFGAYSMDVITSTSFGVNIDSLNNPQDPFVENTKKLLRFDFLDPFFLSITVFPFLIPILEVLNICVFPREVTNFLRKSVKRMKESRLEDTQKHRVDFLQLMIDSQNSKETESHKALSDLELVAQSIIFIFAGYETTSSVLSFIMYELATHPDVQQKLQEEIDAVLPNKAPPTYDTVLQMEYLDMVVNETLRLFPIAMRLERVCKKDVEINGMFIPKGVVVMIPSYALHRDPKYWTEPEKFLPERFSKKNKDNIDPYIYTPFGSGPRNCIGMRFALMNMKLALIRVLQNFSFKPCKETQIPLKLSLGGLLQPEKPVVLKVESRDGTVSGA
How it was run: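 20nM CYP3A4 + 25uM Luciferin-PPXE (=KM), 200mM KPO4; cpd 10 min RT; NADPH regen, 60 min RT; stop w/ detection buffer, 20 min; luminescence. Normalized to 57 uM ketoconazole.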

[9] = target: Cytochrome P450 2C19 (Homo sapiens) (UniProt P33261); assay: qHTS Assay for Inhibitors and Substrates of Cytochrome P450 2C19 (AID 899); further: potency means the concentration at half of the fitted maximal effect; nearly all actives have a fitted effect of over 60% in size
How it was run: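 In 50mM KPO4, the reaction held 5nM enzyme and KM-level (10uM) Luciferin-H EGE; it ran 60 min at 37C after NADPH regeneration and a 10 min compound preincubation. Luminescence values were scaled to 57uM ketoconazole as complete inhibition.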

[10] = target: Dual specificity protein kinase CLK4 (Homo sapiens) (UniProt Q9HAZ1); assay: qHTS Assay for Inhibitors of CDC-like Kinase 4 (Kinase-Glo Assay) (AID 1770); further: potency means the concentration at half of the fitted maximal effect; nearly all actives have a fitted effect of over 65% in size
Dual specificity protein kinase CLK4 (Homo sapiens), sequence (Q9HAZ1 whole entry, looked up): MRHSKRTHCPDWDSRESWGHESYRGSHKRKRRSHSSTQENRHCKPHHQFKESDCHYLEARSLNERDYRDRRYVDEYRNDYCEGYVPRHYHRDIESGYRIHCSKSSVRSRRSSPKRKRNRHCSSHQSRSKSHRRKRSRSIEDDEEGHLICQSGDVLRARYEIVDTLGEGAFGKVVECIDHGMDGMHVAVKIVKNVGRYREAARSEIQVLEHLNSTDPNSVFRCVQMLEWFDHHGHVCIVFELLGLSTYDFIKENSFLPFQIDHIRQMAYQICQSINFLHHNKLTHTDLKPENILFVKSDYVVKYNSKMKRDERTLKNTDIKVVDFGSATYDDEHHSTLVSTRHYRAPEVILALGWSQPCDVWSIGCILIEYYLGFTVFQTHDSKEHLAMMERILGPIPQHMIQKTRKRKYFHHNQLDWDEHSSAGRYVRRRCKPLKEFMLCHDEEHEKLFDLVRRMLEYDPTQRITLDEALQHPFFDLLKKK
How it was run: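 Substrate mix (RS peptide 100 uM, ATP 1 uM) dispensed, compound pinned in, then Clk4 added to 25 nM final. Incubated 4.5 h at RT; Kinase-Glo reagent added, luminescence read after 5 min.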

[11] = target: Dual specificity protein kinase CLK4 (Homo sapiens) (UniProt Q9HAZ1); assay: qHTS Assay for Inhibitors of CDC-like Kinase 4 (ADP-Glo Assay) (AID 1771); further: potency means the concentration at half of the fitted maximal effect; nearly all actives have a fitted effect of over 70% in size
How it was run: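 25 nM Clk4 with 100 uM RS repeat peptide and 1 uM ATP (final) in buffer with 2 mM MgCl2, 0.5 mM EGTA, 2.5 mM DTT, 0.01% Triton X-100; 1 h at room temperature; ADP-Glo luminescence for ADP formed.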

[12] = target: Dual specificity protein kinase CLK4 (Homo sapiens) (UniProt Q9HAZ1); assay: qHTS Assay for Inhibitors of CDC-like Kinase 4 (ADP-FP Assay) (AID 1795); further: potency means the concentration at half of the fitted maximal effect; nearly all actives have a fitted effect of over 60% in size
How it was run: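 Clk4 6.25 nM; RS peptide 100 uM; ATP 1 uM; 25 mM Tris pH 7.5, 10 mM MgCl2; 1 h reaction. ADP detected via antibody/orange tracer FP displacement; TG003 positive control.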

[13] = target: Ubiquitin carboxyl-terminal hydrolase 1 (Homo sapiens) (UniProt O94782); assay: Inhibitors of USP1/UAF1: Pilot qHTS (AID 504865);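 further: rhodamine fluorescence freed from ubiquitin-rhodamine substrate followed over time; top concentration of the series differs between compounds; on the % scale 0 is the no-effect control and ±100 the full control effect; nearly all actives have a fitted effect of over 35% in size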
Ubiquitin carboxyl-terminal hydrolase 1 (Homo sapiens), sequence (O94782 whole entry, looked up): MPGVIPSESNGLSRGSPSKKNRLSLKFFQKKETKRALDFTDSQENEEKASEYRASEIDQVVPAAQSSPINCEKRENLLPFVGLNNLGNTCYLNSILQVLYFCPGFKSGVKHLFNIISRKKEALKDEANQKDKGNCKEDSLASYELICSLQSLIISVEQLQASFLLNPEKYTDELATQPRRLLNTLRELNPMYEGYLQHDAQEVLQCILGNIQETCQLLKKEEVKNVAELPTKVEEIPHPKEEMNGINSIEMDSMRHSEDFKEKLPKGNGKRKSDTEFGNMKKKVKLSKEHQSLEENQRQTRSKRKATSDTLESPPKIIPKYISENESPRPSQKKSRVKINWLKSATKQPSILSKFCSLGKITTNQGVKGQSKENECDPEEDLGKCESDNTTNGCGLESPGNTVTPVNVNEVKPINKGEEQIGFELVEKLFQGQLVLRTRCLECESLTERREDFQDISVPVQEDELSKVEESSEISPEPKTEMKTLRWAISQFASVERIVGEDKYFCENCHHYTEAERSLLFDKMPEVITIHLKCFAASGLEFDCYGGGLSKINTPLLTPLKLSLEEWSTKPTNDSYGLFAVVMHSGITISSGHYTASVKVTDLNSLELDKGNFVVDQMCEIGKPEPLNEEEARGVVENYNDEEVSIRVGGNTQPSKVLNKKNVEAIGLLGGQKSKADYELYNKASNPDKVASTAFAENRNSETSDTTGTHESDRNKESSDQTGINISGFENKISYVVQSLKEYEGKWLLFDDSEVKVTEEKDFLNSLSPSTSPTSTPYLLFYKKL
How it was run: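 In 50mM HEPES pH 7.8 containing 0.5mM EDTA, 1mM TCEP, 0.1 mg/ml BSA and 0.01% Tween-20, 1nM USP1/UAF1 is exposed to compound for 15 min, then Ub-Rho (150nM final) is added and fluorescence is read over time.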

[14] = target: Calcium and integrin-binding protein 1 (Homo sapiens) (UniProt Q99828); assay: Primary qHTS for Identification of Calcium Integrin Binding Protein 1 (CIB1) Competitor (AID 1508620);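 further: GST tagged CIB1 binding a fluorescein labelled alphaIIb integrin peptide tracer; top concentration of the series differs between compounds; on the % scale 0 is the no-effect control and ±100 the full control effect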
Calcium and integrin-binding protein 1 (Homo sapiens), sequence (Q99828 whole entry, looked up): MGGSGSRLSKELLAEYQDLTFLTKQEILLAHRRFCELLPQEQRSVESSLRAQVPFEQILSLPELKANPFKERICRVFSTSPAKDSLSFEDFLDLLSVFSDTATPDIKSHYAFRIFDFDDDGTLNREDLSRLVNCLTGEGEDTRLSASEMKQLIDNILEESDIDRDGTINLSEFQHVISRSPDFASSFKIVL
How it was run: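 Fluorescence polarization competition: CIB1-GST (1 uM final) preincubated with compound 15 min at room temperature, then FITC-labeled alphaIIb peptide (100 nM final) added for another 15 min. Polarization read at Ex 480/Em 540.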

[15] = Primary qHTS for small molecule stabilizers of the endoplasmic reticulum resident proteome: Secreted ER Calcium Modulated Protein (SERCaMP) assay (AID 1508630); further: on the % scale 0 is the no-effect control and ±100 the full control effect
How it was run: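 GLuc-SERCaMP-expressing SH-SY5Y cells, pretreated 16 h with compound, are challenged with thapsigargin to empty ER calcium stores; after 4 h, coelenterazine is added directly to the medium and luminescence is imaged.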

[16] = target: Lysosomal acid glucosylceramidase (Homo sapiens) (UniProt P04062); assay: Glucocerebrosidase-p2 (AID 348; in the data active means potency below about 10 µM; further: potency means the concentration at half of the fitted maximal effect); settings: purified GBA, blue fluorogenic substrate, 40 min
Lysosomal acid glucosylceramidase (Homo sapiens), sequence (P04062 whole entry, looked up): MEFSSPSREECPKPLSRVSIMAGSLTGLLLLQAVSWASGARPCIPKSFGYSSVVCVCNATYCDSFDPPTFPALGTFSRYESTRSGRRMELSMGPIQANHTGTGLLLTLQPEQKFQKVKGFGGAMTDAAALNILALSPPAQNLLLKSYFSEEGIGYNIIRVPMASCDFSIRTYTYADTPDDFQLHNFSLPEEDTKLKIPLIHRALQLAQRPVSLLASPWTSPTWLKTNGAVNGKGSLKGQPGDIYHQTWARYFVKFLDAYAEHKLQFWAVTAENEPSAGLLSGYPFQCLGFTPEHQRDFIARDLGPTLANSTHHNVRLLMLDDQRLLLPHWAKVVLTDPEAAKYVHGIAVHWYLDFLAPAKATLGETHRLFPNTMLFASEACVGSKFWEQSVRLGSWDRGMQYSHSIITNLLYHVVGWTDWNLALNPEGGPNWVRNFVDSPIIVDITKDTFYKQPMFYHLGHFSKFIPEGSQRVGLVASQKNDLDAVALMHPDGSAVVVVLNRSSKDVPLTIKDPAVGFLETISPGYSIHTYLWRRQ
How it was run: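 Compounds titrated from 0.6 nM upwards against 0.2 nM enzyme in pH 5.9 citric acid/KH2PO4, taurocholate, tween-20; blue fluorogenic substrate 80 uM, 40 min room temperature, stopped and read Ex 365/Em 440 for AC50.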

[17] = Confirmation and Secondary Assay for Modulators of Hemoglobin Beta Chain Splicing at IVS2 654 locus (AID 910);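 further: per-well total GFP intensity by laser scanning cytometry after 2-day treatment; % of control where 0% means no effect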
How it was run: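 HeLa cells stably carrying EGFP interrupted by mutant beta-globin IVS2-654 intron (CMV-driven) were treated with compound for 2 days at 37C; corrected splicing was scored as total peak GFP intensity per well (488 nm excitation, 500-520 nm emission).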

[18] = Confirmation and Secondary Assay for Modulators of Hemoglobin Beta Chain Splicing at IVS2 705 locus (AID 930);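 further: HeLa cells stably expressing the EGFP-705 splicing reporter; GFP fluorescence per well restored by corrected splicing of the IVS2-705 intron in EGFP; % of control where 0% means no effect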
How it was run: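 Fluorescence gain (488 nm laser, 500-520 nm PMT) reflects restored correct splicing of a mutant IVS2-705 intron inside EGFP in stably transfected HeLa cells after 2-day compound treatment.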

[19] = qHTS Assay for Lipid Storage Modulators (AID 1519; calls by dose curve); settings: Drosophila S3 cells, BODIPY lipid droplet/cell ratio, laser cytometry, cells loaded with oleic acid; for activity change, negative = inhibition: at 57.5 µM (top of the series)
How it was run: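 Cells seeded at 5,000 per well were treated with compounds over a concentration series and loaded with oleic acid (400 uM, as added). Lipid droplet fluorescence (488 nm excitation, 500-530 nm channel) was read by laser-scanning cytometry and normalized to 20 uM Triacsin C.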

[20] = target: Cytochrome P450 3A4 (Homo sapiens) (UniProt P08684); assay: qHTS Assay for Inhibitors and Substrates of Cytochrome P450 3A4 (AID 884); further: potency means the concentration at half of the fitted maximal effect; nearly all actives have a fitted effect of over 50% in size
How it was run: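 20 nM human CYP3A4 with 25 uM Luciferin-PPXE (at KM) in 200 mM KPO4, preincubated 10 min with compound; NADPH regeneration started a 60 min RT reaction. Luciferin detected by luminescence, normalized to 57 uM ketoconazole as full inhibition.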

[21] = target: Cytochrome P450 2D6 (Homo sapiens) (UniProt P10635); assay: qHTS Assay for Inhibitors and Substrates of Cytochrome P450 2D6 (AID 891); further: potency means the concentration at half of the fitted maximal effect; nearly all actives have a fitted effect of over 60% in size
How it was run: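 Human CYP2D6 (5 nM) with 30 uM Luciferin-ME EGE (at Km) in 100 mM KPO4, compound preincubated 10 min, then NADPH regeneration system for 60 min at room temperature. Luciferin read by luminescence; normalized to 1.43 uM quinidine.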

[22] = AP1 Signaling Pathway (AID 357; active means well fitted curve in either direction with a large enough effect, not every such curve was filed as active; further: on the % scale 0 is the no-effect control and ±100 the full control effect); settings: ME-180 (cervical carcinoma) AP-1-bla reporter, EGF-induced, beta-lactamase ratio, 5 h; at 7.69 µM (top of the series) unless noted
How it was run: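 In this screen, ME-180 cells in Opti-MEM with 0.5% dialyzed FBS received EC50 EGF and compound titrations for 5 h. AP-1 reporter beta-lactamase was detected via CCF4 ratio, giving AC50 for positive and negative modulators.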

[23] = target: Rap guanine nucleotide exchange factor 3 (Homo sapiens) (UniProt O95398); assay: Confirmatory qHTS for antagonist of cAMP-regulated guanine nucleotide exchange factor 3 (EPAC1) (AID 1645880);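 further: plate controls were DMSO only for no effect and full effect of the ATA control for full effect; nearly all actives have a fitted effect of over 55% in size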
Rap guanine nucleotide exchange factor 3 (Homo sapiens), sequence (O95398 whole entry, looked up): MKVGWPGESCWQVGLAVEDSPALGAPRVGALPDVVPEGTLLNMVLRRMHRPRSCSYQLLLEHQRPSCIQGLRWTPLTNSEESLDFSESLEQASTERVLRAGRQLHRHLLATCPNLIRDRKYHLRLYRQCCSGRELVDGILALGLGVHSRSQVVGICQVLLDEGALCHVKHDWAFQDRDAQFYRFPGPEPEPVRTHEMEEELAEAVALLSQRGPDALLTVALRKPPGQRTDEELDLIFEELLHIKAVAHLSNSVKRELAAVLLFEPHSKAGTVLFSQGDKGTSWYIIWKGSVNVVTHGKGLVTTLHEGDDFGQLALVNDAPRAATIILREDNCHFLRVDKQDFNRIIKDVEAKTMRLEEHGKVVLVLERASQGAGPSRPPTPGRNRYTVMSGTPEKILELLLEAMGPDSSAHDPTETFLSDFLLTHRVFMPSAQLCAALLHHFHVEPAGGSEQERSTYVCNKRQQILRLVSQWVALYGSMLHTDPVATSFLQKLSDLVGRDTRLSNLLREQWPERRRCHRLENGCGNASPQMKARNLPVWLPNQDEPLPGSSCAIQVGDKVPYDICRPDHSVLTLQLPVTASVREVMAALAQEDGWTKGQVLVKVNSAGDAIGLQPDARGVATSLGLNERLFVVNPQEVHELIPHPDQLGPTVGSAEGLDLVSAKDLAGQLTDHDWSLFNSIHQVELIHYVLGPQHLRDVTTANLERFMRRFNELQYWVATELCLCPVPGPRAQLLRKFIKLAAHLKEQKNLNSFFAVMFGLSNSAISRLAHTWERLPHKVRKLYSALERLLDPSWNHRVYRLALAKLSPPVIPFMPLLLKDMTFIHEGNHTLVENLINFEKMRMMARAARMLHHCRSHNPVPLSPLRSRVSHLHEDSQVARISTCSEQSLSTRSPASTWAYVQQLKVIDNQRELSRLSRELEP
How it was run: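 Nucleotide exchange uses 100 nM EPAC1, 250 nM RAP1B-BODIPY-GDP and 50 uM GDP, with compounds in a concentration-titration series. After 5 min at room temperature, fluorescence (480 nm ex/540 nm em) is read every 5 min for 30 min. Data are normalized to control ATA and DMSO.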

[24] = target: Rap guanine nucleotide exchange factor 3 (Homo sapiens) (UniProt O95398); assay: Confirmatory qHTS for agonist of cAMP-regulated guanine nucleotide exchange factor 3 (EPAC1) (AID 1645881);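 further: EPAC1 catalysed release of BODIPY-GDP from Rap1B seen as fluorescence loss; 100% = effect of cAMP agonist control; nearly all actives have a fitted effect of over 75% in size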
[25] = target: Rap guanine nucleotide exchange factor 4 (Homo sapiens) (UniProt Q8WZA2); assay: Confirmatory qHTS for agonist of cAMP-regulated guanine nucleotide exchange factor 4 (EPAC2) (AID 1645884);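 further: nucleotide exchange releases bodipy-GDP from Rap1 and this lowers its fluorescence; on the % scale 0 is the no-effect control and ±100 the full control effect; nearly all actives have a fitted effect of over 65% in size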
[26] = target: Rap guanine nucleotide exchange factor 4 (Homo sapiens) (UniProt Q8WZA2); assay: Confirmatory qHTS for antagonist of cAMP-regulated guanine nucleotide exchange factor 4 (EPAC2) (AID 1645885); further: on the % scale 0 is the no-effect control and ±100 the full control effect; nearly all actives have a fitted effect of over 25% in size
[27] = target: Rap guanine nucleotide exchange factor 3 (Homo sapiens) (UniProt O95398); assay: Counterscreen qHTS for antagonist of cAMP-regulated guanine nucleotide exchange factor 3 (EPAC1) (AID 1645888);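 further: fluorescence loss as bound BODIPY-GDP is released from Rap1B; % of control where 0% means no effect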
How it was run: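 Measured: fluorescence of BODIPY-GDP bound to Rap1B, which falls as exchange proceeds. Conditions include 50 uM competing GDP, 5 and 30 min reads, and a later cAMP challenge for antagonist detection.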

[28] = measured here: cell count channel max response
[29] = measured here: lipid channel max response

c1cncc(CNc2ncnc3ccc(-c4ccoc4)cc23)c1
active: Potency [1] 316 nM | Potency [9] 0.0251 µM | Potency [10] 2.82 µM | Potency [11] 1.58 µM | Potency [12] 794 nM
inactive: activity change, negative = inhibition [2] 2.59% | activity, negative = inhibition [3] -13.4% | Potency [4] > 46 µM | Potency [5] > 46 µM | outcome [6] | Potency [7] | Potency [8] | Potency [13] | Potency [14] | Potency [15]

c1cncc(CNc2ncnc3ccc(-c4cccnc4)cc23)c1
-9.9%: max response [19, 28]
inactive: Potency [16] > 11.4 µM | Potency [5] > 46 µM | outcome [6] | Potency [7] | outcome [17] | outcome [18] | activity change, negative = inhibition [19] 7.28% | Potency [14] | Potency [15]
-4.35%: max response [19, 29]

O=C(Nc1cc(Cc2ccccc2)ccn1)c1ccc(-c2cccc([N+](=O)[O-])c2)o1
inactive: Potency [14]

COc1ccc(NC(=O)c2cnn3c(C)cc(C)nc23)cc1F
inactive: Potency [14]

O=C1CCc2cc(S(=O)(=O)Nc3ccc4c(c3)CCC4)ccc2N1
inactive: Potency [14]

Cc1cc(C)n2ncc(C(=O)NC3CCCCC3)c2n1
inactive: Potency [14]

COc1ccc2ccccc2c1CN(C)CC(=O)Nc1ccc(N2CCOCC2)cc1
inactive: Potency [14]

CN(Cc1ccco1)c1ncnc2ccc(-c3cccnc3)cc12
-8.64%: max response [19, 28]
active: Potency [1] 316 nM | Potency [20] 3.98 µM | Potency [21] 2 µM | Potency [9] 7.94 µM
inactive: Potency [16] > 11.4 µM | activity, negative = inhibition [3] -12.5% | Potency [4] > 46 µM | Potency [5] > 46 µM | outcome [6] | Potency [8] | outcome [17] | activity change, negative = inhibition [19] 2.3% | Potency [13] | Potency [14] | Potency [15]
-5.56%: max response [19, 29]

COc1cccc(-c2ccc3ncnc(N(C)Cc4ccco4)c3c2)c1
7.63%: max response [19, 29]
8.44%: max response [19, 28]
active: Potency [1] 1260 nM | Potency [9] 2 µM | Potency [10] 2 µM | Potency [11] 1.78 µM | Potency [12] 562 nM
inactive: Potency [16] > 11.4 µM | activity change, negative = inhibition [22] -18.7% | activity change, negative = inhibition [2] -8.47% | activity, negative = inhibition [3] -14.9% | Potency [4] > 46 µM | Potency [5] > 46 µM | outcome [6] | Potency [7] | Potency [8] | activity change, negative = inhibition [19] 1.9% | Potency [13] | Potency [14] | Potency [15] | Potency [23] | outcome [24] | activation [25] 8.39% [at 17.1 µM] | activity change, negative = inhibition [26] -12.8% [at 12.7 µM] | outcome [27]
